Laboratory results reported in PubChem BioAssay (EPA / NIEHS).
Where “and” joins values, the source holds several entries; their conditions need not be identical. Equal values may be shown once. Inconclusive results are not listed. Where a structure was tested more than once in an assay, its records may differ in their call. Calls of active or inactive are those of the source. How the source made its calls, unless noted: active means hit-call score of the fitted dose curve at least 0.9, where 1 is the maximum; inactive means score below 0.9.

How the values were obtained:
[1] = BSK_4H_Eotaxin3: BioMAP Diversity Plus: 4H Assay for Eotaxin 3 Biomarker Activity (AID 2283000); conditions: primary human endothelial cells (HUVEC); actives raise or lower the signal
Method in brief: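 Chemicals were added to human umbilical vein endothelium cultures, and Eotaxin-3 was quantified by ELISA at 24 h. Values were derived by bidirectional fitting with DMSO serving as negative control and activity baseline.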

[2] = target: human Peroxisome Proliferator-activated Receptor alpha (PPARa), PPARA (gene 5465) (UniProt Q07869); test: ATG_PPARa_TRANS: Attagene TRANS-FACTORIAL HepG2 Assay for human Peroxisome Proliferator-activated Receptor alpha (PPARa) (AID 2283001; active means hit-call score of the fitted dose curve at least 0.9, where 1 is the maximum;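 on AC50: potency for gain of reporter signal over DMSO so agonist or activator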)
Method in brief: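 Reporter transcripts quantified by RT-PCR plus capillary electrophoresis after 24 h treatment, fitted upward relative to DMSO. Cells: human HepG2 transiently carrying multiple GAL4-UAS reporter units driven by NR-Gal4 chimeras.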

[3] = target: human Peroxisome Proliferator-activated Receptor delta (PPARd), PPARD (gene 5467) (UniProt Q03181); test: ATG_PPARd_TRANS: Attagene TRANS-FACTORIAL HepG2 Assay for human Peroxisome Proliferator-activated Receptor delta (PPARd) (AID 2283002; active means hit-call score of the fitted dose curve at least 0.9, where 1 is the maximum)
Method in brief: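 Transient HepG2 transfection (multiple GAL4-UAS RTUs, chimeric receptor-Gal4); 24 h dosing; total RNA → oligo(dT) RT → PCR → 6-FAM primer extension → HpaI cut → CE. Positive direction vs DMSO.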

[4] = target: human Retinoic Acid Receptor beta (RARb), RARB (gene 5915) (UniProt P10826); test: ATG_RARb_TRANS: Attagene TRANS-FACTORIAL HepG2 Assay for human Retinoic Acid Receptor beta (AID 2283004; active means hit-call score of the fitted dose curve at least 0.9, where 1 is the maximum)
Method in brief: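 Transient transfection of HepG2 with multiple reporter units → chemical dosing, 24 h → total RNA isolation → RT with oligo(dT) → reporter-specific PCR, 6-FAM primer extension, HpaI digest → capillary electrophoresis. Positive direction vs DMSO control.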

[5] = BSK_3C_Proliferation: Cell Proliferation Assessment in the BioMAP Diversity Plus: 3C Assay (AID 2283006); conditions: primary human endothelial cells (HUVEC);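 on AC50: potency may reflect either rise or fall in cell number versus DMSO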
Method in brief: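 Cells (human umbilical vein endothelial, sub-confluent) receive test chemical; after 48 h they are fixed in 10% trichloroacetic acid, stained with 0.1% SRB and read at 560 nm. Activity is referenced to DMSO, fitting increases and decreases.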

[6] = target: Peroxisome proliferator-activated receptor gamma (Homo sapiens) (UniProt P37231); test: ATG_PPARg_TRANS: Attagene TRANS-FACTORIAL HepG2 Assay for human Peroxisome Proliferator-activated Receptor-gamma (PPARg) (AID 2283007; active means hit-call score of the fitted dose curve at least 0.9, where 1 is the maximum)
Method in brief: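 Human hepatoma HepG2, transient MRTU transfection, 24 h treatment. mRNA reporter signal by RT-PCR plus capillary electrophoresis, fluorescence detection; fitted for increase over DMSO negative control.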

[7] = target: Nuclear receptor subfamily 1 group I member 2 (Homo sapiens) (UniProt O75469); test: ATG_PXR_TRANS: Attagene TRANS-FACTORIAL HepG2 Assay for human Pregnane X Receptor (PXR) (AID 2283008; active means hit-call score of the fitted dose curve at least 0.9, where 1 is the maximum)
Method in brief: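 Trans-factorial format: exogenous NR-Gal4 fusion activity, not endogenous factor, in transfected human HepG2 liver cells. After 24 h dosing, RNA isolated, reverse-transcribed, amplified and resolved by capillary electrophoresis; induction scored versus DMSO.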

[8] = target: human RAR-related Orphan Receptor beta (RORb), RORB (gene 6096) (UniProt Q92753); test: ATG_RORb_TRANS: Attagene TRANS-FACTORIAL HepG2 Assay for human RAR-related Orphan Receptor beta (RORb) (AID 2283010; active means hit-call score of the fitted dose curve at least 0.9, where 1 is the maximum)
Method in brief: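 Transfect HepG2 with multiple GAL4-UAS reporter transcription units; dose chemicals for 24 h; isolate RNA, reverse-transcribe and PCR-amplify reporter sequences; label, digest and resolve fragments by capillary electrophoresis; fit increases relative to DMSO.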

[9] = target: Retinoic acid receptor RXR-alpha (Homo sapiens) (UniProt P19793); test: ATG_RXRa_TRANS: Attagene TRANS-FACTORIAL HepG2 Assay for human Retinoid X Receptor alpha (RXRa) (AID 2283012; active means hit-call score of the fitted dose curve at least 0.9, where 1 is the maximum)
Method in brief: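 Measures exogenous chimeric NR-GAL4 activity in transfected HepG2 liver cells after 24 h of dosing. Induced reporter mRNA was detected by RT-PCR with capillary electrophoresis, and gain of signal was analysed against DMSO.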

[10] = target: human Retinoid X Receptor beta (RXRb), RXRB (gene 6257) (UniProt P28702); test: ATG_RXRb_TRANS: Attagene TRANS-FACTORIAL HepG2 Assay for human Retinoid X Receptor beta (RXRb) (AID 2283013; active means hit-call score of the fitted dose curve at least 0.9, where 1 is the maximum)
Method in brief: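 Chimeric receptor-Gal4 activity was assessed in transiently transfected human HepG2 cells after 24 h exposure. Transcripts from GAL4-UAS reporters were quantified by fluorescent RT-PCR and capillary electrophoresis, with DMSO as negative control and baseline.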

[11] = target: human Thyroid Receptor alpha (THRa1), THRA (gene 7067) (UniProt P10827); test: ATG_THRa1_TRANS: Attagene TRANS-FACTORIAL HepG2 Assay for human Thyroid Receptor alpha (THRa1) (AID 2283014; active means hit-call score of the fitted dose curve at least 0.9, where 1 is the maximum)
Method in brief: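 Reporter transcript induction, read by capillary electrophoresis of 6-FAM-labelled RT-PCR products, reflects activity of a transfected THRa1-Gal4 fusion in HepG2 liver cells. Cells were dosed for 24 h; activity was fitted in the positive direction against DMSO.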

[12] = read-out: E-selectin (Homo sapiens) (UniProt P16581); test: BSK_3C_Eselectin: BioMAP Diversity Plus: 3C Assay for Eselectin Biomarker Activity (AID 2283015); conditions: primary human endothelial cells (HUVEC); actives raise or lower the signal
Method in brief: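 ELISA read-out of E-selectin on endothelial monolayers after 24 h chemical treatment. Human umbilical vein primary cells served as the system, with DMSO defining baseline activity for bidirectional fitting.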

[13] = read-out: Interleukin-1 alpha (IL1a), IL1A (gene 3552); test: BSK_BE3C_IL1a: BioMAP Diversity Plus: BE3C Assay for Interleukin-1 alpha (IL1a) Biomarker Activity (AID 2283016); conditions: primary human bronchial epithelial cells; actives raise or lower the signal
Method in brief: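 Signal from IL-1a ELISA, taken 24 h after chemical dosing of human bronchial epithelial cells, is compared with DMSO as baseline using bidirectional curve fitting.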

[14] = read-out: Monocyte Chemoattractant Protein-1 (MCP1), CCL2 (gene 6347); test: BSK_3C_MCP1: BioMAP Diversity Plus: 3C Assay for Monocyte Chemoattractant Protein-1 (MCP1) Biomarker Activity (AID 2283017); conditions: primary human endothelial cells (HUVEC); actives raise or lower the signal
Method in brief: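 ELISA read-out of MCP-1 from human umbilical vein endothelial cell cultures harvested 24 h post-dosing. Gain or loss of signal was fitted relative to DMSO.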

[15] = read-out: Monocyte Chemoattractant Protein-1 (MCP1), CCL2 (gene 6347); test: BSK_4H_MCP1: BioMAP Diversity Plus: 4H Assay for Monocyte Chemoattractant Protein-1 (MCP1) Biomarker Activity (AID 2283018); conditions: primary human endothelial cells (HUVEC); actives raise or lower the signal
Method in brief: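 Endothelial cells from umbilical vein were treated with test chemical, then after 24 h MCP-1 levels were quantified by ELISA; endpoint values came from bidirectional fitting with DMSO as baseline of activity.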

[16] = read-out: Human Leukocyte Antigen - DR isotype (HLADR), HLA-DRA (gene 3122); test: BSK_3C_HLADR: BioMAP Diversity Plus: 3C Assay for Human Leukocyte Antigen - DR isotype (HLADR) Biomarker Activity (AID 2283019); conditions: primary human endothelial cells (HUVEC); actives raise or lower the signal
Method in brief: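 ELISA readout of surface HLA-DR on human umbilical vein endothelium, taken 24 h after chemical treatment. Gain- and loss-of-signal were both fitted relative to DMSO.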

[17] = read-out: Intercellular Adhesion Molecule 1 (ICAM1), ICAM1 (gene 3383); test: BSK_3C_ICAM1: BioMAP Diversity Plus: 3C Assay for Intercellular Adhesion Molecule 1 (ICAM1) Biomarker Activity (AID 2283003); conditions: primary human endothelial cells (HUVEC); actives raise or lower the signal
Method in brief: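 Chemicals are dosed onto primary human umbilical vein endothelium (3C system). After 24 h, ICAM-1 is measured by ELISA, and responses are fitted bidirectionally relative to DMSO.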

[18] = target: human Retinoic Acid Receptor gamma (RARg), RARG (gene 5916) (UniProt P13631); test: ATG_RARg_TRANS: Attagene TRANS-FACTORIAL HepG2 Assay for human Retinoic Acid Receptor gamma (RARg) (AID 2283009; active means hit-call score of the fitted dose curve at least 0.9, where 1 is the maximum)
Method in brief: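 TRANS format measured activity of exogenous NR-GAL4 fusion (RARg) in transfected HepG2 liver cells after 24 h dosing. Induced reporter RNA was detected by RT-PCR/capillary electrophoresis fluorescence, analysed in the positive direction against DMSO.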

[19] = target: human RAR-related Orphan Receptor gamma (RORg), RORC (gene 6097) (UniProt P51449); test: ATG_RORg_TRANS: Attagene TRANS-FACTORIAL HepG2 Assay for human RAR-related Orphan Receptor gamma (RORg) (AID 2283011; active means hit-call score of the fitted dose curve at least 0.9, where 1 is the maximum)
Method in brief: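 First, HepG2 liver cells were transfected with GAL4-UAS-driven reporter constructs and the RORg-Gal4 fusion. Next, they were treated with chemical for 24 h. Finally, reporter mRNA was quantified by RT-PCR and capillary electrophoresis, with upward activity fitted against DMSO.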

[20] = target: Retinoic acid receptor alpha (Homo sapiens) (UniProt P10276); test: ATG_RARa_TRANS: Attagene TRANS-FACTORIAL HepG2 Assay for human Retinoic Acid Receptor alpha (RARa) (AID 2283005; active means hit-call score of the fitted dose curve at least 0.9, where 1 is the maximum)
Method in brief: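 Reporter transcripts, measured by RT-PCR with fluorescent labeling and capillary electrophoresis after 24 h dosing, reflect activity of an exogenous human RARa–GAL4 fusion in transiently transfected HepG2. Fitted for increase relative to DMSO.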

Measured: AC50

human Retinoic Acid Receptor gamma (RARg), RARG (gene 5916), sequence (P13631 whole entry, looked up, the tested form may be a part): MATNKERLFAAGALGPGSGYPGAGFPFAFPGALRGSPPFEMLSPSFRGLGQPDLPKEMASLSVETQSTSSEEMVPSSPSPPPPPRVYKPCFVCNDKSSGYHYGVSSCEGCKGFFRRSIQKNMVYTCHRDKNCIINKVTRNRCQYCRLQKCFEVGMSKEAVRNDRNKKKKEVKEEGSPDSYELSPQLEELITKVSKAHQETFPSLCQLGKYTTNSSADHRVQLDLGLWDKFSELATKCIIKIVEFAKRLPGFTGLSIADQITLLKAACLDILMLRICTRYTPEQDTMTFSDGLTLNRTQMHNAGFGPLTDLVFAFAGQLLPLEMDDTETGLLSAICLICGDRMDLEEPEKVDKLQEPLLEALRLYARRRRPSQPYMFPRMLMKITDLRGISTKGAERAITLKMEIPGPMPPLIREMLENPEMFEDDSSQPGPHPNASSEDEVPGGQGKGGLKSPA
Nuclear receptor subfamily 1 group I member 2 (Homo sapiens), sequence (O75469 whole entry, looked up, the tested form may be a part): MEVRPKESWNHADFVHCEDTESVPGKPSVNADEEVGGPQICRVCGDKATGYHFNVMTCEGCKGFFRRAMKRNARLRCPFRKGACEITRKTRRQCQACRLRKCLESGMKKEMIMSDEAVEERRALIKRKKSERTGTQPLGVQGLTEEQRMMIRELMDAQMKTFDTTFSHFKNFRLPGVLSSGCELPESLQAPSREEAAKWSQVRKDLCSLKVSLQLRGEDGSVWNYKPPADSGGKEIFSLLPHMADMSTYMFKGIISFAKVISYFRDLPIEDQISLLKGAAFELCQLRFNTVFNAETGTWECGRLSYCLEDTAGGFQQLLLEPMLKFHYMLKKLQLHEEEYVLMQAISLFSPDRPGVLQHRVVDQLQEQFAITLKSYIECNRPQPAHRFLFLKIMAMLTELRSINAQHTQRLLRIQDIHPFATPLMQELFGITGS
human Retinoic Acid Receptor beta (RARb), RARB (gene 5915), sequence (P10826 whole entry, looked up): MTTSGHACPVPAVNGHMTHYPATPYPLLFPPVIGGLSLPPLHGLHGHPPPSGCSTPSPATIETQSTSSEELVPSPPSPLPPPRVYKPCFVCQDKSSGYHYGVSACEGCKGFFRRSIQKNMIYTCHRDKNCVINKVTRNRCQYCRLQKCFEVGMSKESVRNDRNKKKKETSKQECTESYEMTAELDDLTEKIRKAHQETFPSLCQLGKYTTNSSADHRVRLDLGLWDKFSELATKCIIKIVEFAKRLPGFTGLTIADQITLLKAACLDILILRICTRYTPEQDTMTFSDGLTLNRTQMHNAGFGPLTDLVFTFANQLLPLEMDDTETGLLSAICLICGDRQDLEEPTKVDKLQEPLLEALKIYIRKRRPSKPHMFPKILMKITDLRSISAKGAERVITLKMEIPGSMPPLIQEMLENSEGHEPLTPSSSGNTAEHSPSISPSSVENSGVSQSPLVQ
human Peroxisome Proliferator-activated Receptor alpha (PPARa), PPARA (gene 5465), sequence (Q07869 whole entry, looked up, the tested form may be a part): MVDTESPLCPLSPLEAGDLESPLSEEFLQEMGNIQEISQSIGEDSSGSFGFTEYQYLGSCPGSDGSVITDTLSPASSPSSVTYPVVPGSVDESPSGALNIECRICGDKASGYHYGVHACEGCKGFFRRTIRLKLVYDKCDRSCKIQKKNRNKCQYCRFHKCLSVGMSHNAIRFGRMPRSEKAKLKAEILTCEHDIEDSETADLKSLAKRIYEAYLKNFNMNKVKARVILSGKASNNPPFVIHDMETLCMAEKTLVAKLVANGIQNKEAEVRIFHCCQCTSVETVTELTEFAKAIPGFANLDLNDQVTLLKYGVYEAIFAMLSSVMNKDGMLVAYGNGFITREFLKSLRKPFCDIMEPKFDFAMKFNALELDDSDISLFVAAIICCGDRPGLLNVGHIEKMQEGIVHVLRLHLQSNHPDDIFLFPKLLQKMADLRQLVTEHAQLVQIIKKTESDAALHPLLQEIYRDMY
human RAR-related Orphan Receptor gamma (RORg), RORC (gene 6097), sequence (P51449 whole entry, looked up, the tested form may be a part): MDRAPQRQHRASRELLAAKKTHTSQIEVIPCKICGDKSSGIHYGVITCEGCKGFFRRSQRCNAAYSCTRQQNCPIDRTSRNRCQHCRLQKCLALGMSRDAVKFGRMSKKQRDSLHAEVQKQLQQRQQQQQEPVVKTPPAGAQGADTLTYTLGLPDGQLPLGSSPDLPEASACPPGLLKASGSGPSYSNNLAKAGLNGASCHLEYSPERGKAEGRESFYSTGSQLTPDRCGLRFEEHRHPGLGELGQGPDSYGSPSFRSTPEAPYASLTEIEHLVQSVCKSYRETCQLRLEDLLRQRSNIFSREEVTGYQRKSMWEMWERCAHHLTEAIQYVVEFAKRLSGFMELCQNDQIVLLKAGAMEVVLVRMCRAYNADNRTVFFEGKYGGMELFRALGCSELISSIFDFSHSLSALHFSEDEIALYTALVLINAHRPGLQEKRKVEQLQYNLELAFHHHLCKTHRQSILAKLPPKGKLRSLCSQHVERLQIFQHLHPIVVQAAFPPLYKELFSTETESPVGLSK
human Peroxisome Proliferator-activated Receptor delta (PPARd), PPARD (gene 5467), sequence (Q03181 whole entry, looked up, the tested form may be a part): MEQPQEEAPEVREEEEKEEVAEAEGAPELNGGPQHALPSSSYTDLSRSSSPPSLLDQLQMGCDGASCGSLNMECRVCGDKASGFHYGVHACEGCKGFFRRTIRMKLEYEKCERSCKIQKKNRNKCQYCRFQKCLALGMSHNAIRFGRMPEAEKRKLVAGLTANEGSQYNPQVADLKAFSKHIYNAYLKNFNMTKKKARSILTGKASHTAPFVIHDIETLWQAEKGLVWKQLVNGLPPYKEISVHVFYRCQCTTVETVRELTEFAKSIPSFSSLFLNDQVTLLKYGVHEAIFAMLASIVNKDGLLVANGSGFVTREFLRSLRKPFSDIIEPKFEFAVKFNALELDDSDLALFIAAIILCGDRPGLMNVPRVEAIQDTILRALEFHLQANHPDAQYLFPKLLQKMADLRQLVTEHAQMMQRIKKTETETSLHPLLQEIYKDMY
Retinoic acid receptor RXR-alpha (Homo sapiens), sequence (P19793 whole entry, looked up, the tested form may be a part): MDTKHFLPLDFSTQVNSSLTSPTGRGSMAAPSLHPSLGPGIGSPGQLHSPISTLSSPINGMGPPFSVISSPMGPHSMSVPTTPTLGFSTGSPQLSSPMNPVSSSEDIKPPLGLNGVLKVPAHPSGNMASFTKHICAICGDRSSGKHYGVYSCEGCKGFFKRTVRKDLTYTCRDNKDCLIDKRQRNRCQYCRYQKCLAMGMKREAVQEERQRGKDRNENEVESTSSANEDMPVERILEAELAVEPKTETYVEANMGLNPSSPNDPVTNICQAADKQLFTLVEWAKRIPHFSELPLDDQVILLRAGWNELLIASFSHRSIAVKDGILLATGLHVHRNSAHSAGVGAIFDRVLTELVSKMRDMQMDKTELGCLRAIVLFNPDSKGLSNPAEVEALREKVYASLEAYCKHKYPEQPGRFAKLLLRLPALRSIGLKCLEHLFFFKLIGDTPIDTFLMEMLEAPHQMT
E-selectin (Homo sapiens), sequence (P16581 whole entry, looked up): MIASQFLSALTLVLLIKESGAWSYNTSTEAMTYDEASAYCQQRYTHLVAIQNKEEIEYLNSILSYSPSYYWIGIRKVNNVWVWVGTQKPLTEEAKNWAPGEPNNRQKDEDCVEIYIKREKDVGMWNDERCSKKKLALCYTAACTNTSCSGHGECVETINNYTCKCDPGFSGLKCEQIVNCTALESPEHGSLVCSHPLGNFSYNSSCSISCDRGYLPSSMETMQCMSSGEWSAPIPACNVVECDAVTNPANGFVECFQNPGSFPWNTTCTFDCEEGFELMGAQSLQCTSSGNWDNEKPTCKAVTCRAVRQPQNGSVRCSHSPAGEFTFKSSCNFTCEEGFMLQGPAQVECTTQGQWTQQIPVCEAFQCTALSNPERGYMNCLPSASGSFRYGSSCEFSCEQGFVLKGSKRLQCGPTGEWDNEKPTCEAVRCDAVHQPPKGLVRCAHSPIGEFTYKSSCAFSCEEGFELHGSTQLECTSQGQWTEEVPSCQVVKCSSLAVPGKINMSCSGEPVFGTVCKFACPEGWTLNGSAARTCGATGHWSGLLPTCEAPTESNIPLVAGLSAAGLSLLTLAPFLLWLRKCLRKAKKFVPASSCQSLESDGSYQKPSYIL
Peroxisome proliferator-activated receptor gamma (Homo sapiens), sequence (P37231 whole entry, looked up): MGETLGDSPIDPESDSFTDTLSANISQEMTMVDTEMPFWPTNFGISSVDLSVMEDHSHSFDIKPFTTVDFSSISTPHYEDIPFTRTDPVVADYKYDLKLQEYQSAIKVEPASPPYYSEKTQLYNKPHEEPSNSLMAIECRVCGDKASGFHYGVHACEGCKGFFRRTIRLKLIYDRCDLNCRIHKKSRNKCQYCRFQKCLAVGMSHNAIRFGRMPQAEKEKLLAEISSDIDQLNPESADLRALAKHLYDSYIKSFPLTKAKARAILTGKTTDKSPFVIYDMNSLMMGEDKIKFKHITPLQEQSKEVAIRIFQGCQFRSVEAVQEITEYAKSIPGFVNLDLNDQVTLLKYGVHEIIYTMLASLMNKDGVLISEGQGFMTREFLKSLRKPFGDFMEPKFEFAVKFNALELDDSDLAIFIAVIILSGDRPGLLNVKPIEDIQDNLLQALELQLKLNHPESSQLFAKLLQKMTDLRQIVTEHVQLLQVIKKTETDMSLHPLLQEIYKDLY
human RAR-related Orphan Receptor beta (RORb), RORB (gene 6096), sequence (Q92753 whole entry, looked up, the tested form may be a part): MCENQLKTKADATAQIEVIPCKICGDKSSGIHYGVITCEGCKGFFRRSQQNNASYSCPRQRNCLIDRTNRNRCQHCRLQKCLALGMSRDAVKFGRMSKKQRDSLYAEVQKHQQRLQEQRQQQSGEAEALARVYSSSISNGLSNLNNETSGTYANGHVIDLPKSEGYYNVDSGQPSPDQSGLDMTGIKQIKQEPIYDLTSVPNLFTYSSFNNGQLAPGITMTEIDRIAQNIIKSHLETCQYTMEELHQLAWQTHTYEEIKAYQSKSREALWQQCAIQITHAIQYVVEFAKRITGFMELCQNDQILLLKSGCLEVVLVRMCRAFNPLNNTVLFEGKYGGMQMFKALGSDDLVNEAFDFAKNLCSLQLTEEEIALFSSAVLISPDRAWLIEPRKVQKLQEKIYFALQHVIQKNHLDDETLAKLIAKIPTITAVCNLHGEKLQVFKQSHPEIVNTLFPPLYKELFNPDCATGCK

Cc1ccc(O)c(-n2nc3ccccc3n2)c1
active: [7] 14.6 µM | [10] 20.4 µM
not listed: [17] | [18] | [19] | [20]
inactive: all other assays above

CCN(CCO)S(=O)(=O)C(F)(F)C(F)(F)C(F)(F)C(F)(F)C(F)(F)C(F)(F)C(F)(F)C(F)(F)F
active: [1] 20.9 µM and 43.5 µM | [17] 50.8 µM and 9.21 µM | [5] 8.37 µM and 10.7 µM | [13] 45.7 µM and 19.5 µM | [14] 23.1 µM and 9.73 µM | [16] 42.6 µM and 20.2 µM
not listed: [4] | [8] | [10] | [19] | [20]
inactive: all other assays above

Cc1cc(C)c(O)c(C(C)(C)C)c1
inactive: [2] | [3] | [6] | [8] | [19] | [9] | [11]
active: [1] 30.4 µM | [17] 30.4 µM | [5] 20 µM | [7] 16.2 µM | [12] 28.9 µM | [13] 32.6 µM | [14] 29 µM | [15] 30.7 µM | [16] 15.8 µM

OCC(O)CC(F)(F)C(F)(F)C(F)(F)C(F)(F)C(F)(F)C(F)(F)C(F)(F)C(F)(F)F (configuration not stated)
not listed: [10] | [19]
inactive: all other assays above

O=C(O)CCC(F)(F)C(F)(F)C(F)(F)C(F)(F)C(F)(F)C(F)(F)C(F)(F)F
active: [6] 150 µM
not listed: [4] | [10] | [11] | [18] | [20]
inactive: all other assays above

O=C(O)C(F)(F)C(F)(F)C(F)(F)OC(F)(C(F)(F)F)C(F)(F)F
active: [2] 24.6 µM | [6] 101 µM
not listed: [4] | [8] | [10] | [11] | [17] | [20]
inactive: all other assays above

NCC(F)(F)C(F)(F)C(F)(F)C(F)(F)C(F)(F)C(F)(F)C(F)(F)C(F)(F)F
active: [14] 0.57 µM
inactive: [1] | [2] | [17] | [4] | [20] | [5] | [6] | [7] | [18] | [9] | [10] | [11] | [12] | [13] | [14] | [15] | [16]
